According to PubChem BioAssay (EPA / NIEHS):
Records with an inconclusive call do not appear. Activity calls are given as the source filed them. How the source made its calls: active means hit-call score of the fitted dose curve at least 0.9, where 1 is the maximum; inconclusive means response in the unintended direction; inactive means score below 0.9.

Experiments:
[1] = ACEA_AR_antagonist_AUC_viability: ACEA Biosciences xCELLigence Real-Time Cell Analysis on Androgen Receptor Antagonism for Viability (AID 2283776);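 further: 22Rv1 human prostate cancer cells growing on impedance electrode plates; area under impedance growth curve at 80 h after dosing as viability; hits lower the growth signal relative to DMSO meaning cytotoxicity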
Outline: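 Viability endpoint from label-free cell-index monitoring: 22Rv1 cultures treated with an eight-point 1:4 dilution series starting at 100 uM final, AUC at 80 h fitted against DMSO.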

[2] = ACEA_ER_AUC_viability: ACEA Biosciences xCELLigence Real-Time Cell Analysis on Estrogen Receptor Agonism for Viability (AID 2283782);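 further: hit means loss of impedance signal meaning reduced cell growth or viability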
Outline: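 Viability endpoint: reduced impedance area under the curve relative to DMSO, recorded by real-time electrode sensing over ~80 h of continuous exposure. Duplicate plates of T47D in hormone-depleted medium; eight concentrations, 1:4 dilutions, 100 uM maximum.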

[3] = ACEA_AR_agonist_AUC_viability: ACEA Biosciences xCELLigence Real-Time Cell Analysis on Androgen Receptor Agonism for Viability (AID 2283775)
Outline: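 Viability endpoint from xCELLigence impedance in 22Rv1 prostate cells at 80 h. Eight-point series, 100 uM maximum final.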

CC(C)C(=O)c1ccccc1
outcome [1]: inactive
outcome [2]: inactive

CCCCCCC(C)O (stereo not drawn)
outcome [1]: inactive

CCC(C)(C)C1CCC(OC)CC1 (stereo not drawn)
outcome [3]: inactive
outcome [1]: inactive
outcome [2]: inactive

CCCCC(CC)COCCO (stereo not drawn)
outcome [3]: inactive
outcome [1]: inactive
outcome [2]: inactive

CC12CCC(C1)C(C)(C)C2O (stereo not drawn)
outcome [3]: inactive
outcome [1]: inactive
outcome [2]: inactive

CCCCCCCCOC(C)=O
outcome [3]: inactive
outcome [1]: inactive
outcome [2]: inactive

CCOc1ccc(NC(C)=O)cc1
outcome [2]: inactive

c1ccc(Cc2ccccc2)cc1
outcome [3]: inactive
AC50 [1]: 9.27 µM (active)
outcome [2]: inactive

CC(C)(O)CCc1ccccc1
outcome [2]: inactive

CCCCCCCCCCO[C@@H]1O[C@H](CO)[C@@H](O)[C@H](O)[C@H]1O
outcome [3]: inactive
outcome [1]: inactive
AC50 [2]: 80.3 µM (active)

CCC(=O)OC(C)(C)C1CC=C(C)CC1 (stereo not drawn)
outcome [1]: inactive
outcome [2]: inactive

CN(C)C
outcome [3]: inactive
outcome [2]: inactive

CCO[Si](CC)(OCC)OCC
outcome [3]: inactive
outcome [2]: inactive

CCCO[Si](OCCC)(OCCC)OCCC
outcome [1]: inactive

CC(=O)OC(C)(C)C1CC=C(C)CC1 (stereo not drawn)
outcome [3]: inactive
outcome [1]: inactive
AC50 [2]: 79 µM (active)

CC(=O)C1C(=O)C=C(C)OC1=O (stereo not drawn)
outcome [3]: inactive
outcome [1]: inactive
outcome [2]: inactive

CCCCCC1CCC(=O)O1 (stereo not drawn)
outcome [3]: inactive
outcome [1]: inactive
outcome [2]: inactive

C=CC(O)CCCCC (stereo not drawn)
outcome [1]: inactive

CCOC(=O)COC(=O)c1ccccc1C(=O)OCC
outcome [2]: inactive

CC(O)CNCC(C)O (stereo not drawn)
outcome [1]: inactive

CC/C=C\CCOC(=O)C(C)C
outcome [2]: inactive

O=S(=O)(O)c1cc(S(=O)(=O)O)c2c(N=Nc3ccccc3)c(O)ccc2c1
outcome [1]: inactive

CC(C)(C)C1CCC(O)CC1 (stereo not drawn)
outcome [3]: inactive
outcome [2]: inactive

CC(=O)c1ccc(O)cc1
outcome [3]: inactive
outcome [2]: inactive
